In PubChem BioAssay (NCI) one finds growth inhibition data, which are given here for 21 compounds.

Assay [1] is described as follows: NCI Yeast Anticancer Drug Screen. Data for the rad50 strain (AID 155).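 Note: 0% = growth of vehicle-only cultures of the same strain.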 The following applies: S. cerevisiae rad50 strain growth inhibition; at 50.0 µM; stronger effect = higher value. A digest of the protocol: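 DNA repair mutant yeast, compound exposure, growth read-out; inhibition is taken relative to vehicle.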
Assay [2] can be described thus: NCI Yeast Anticancer Drug Screen. Data for the mec2-1 strain (AID 157). The following applies: S. cerevisiae mec2-1 strain, at 50.0 µM, stronger effect = higher value. A digest of the protocol:
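Using mec2-1 yeast: add compound, measure growth, express inhibition versus vehicle-treated cultures.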

Assay [3] in a line: NCI Yeast Anticancer Drug Screen. Data for the sgs1 mgt1 strain (AID 161).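 Note: 0% = growth of cultures given vehicle only.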 The following applies: S. cerevisiae sgs1 mgt1 strain, at 50.0 µM, stronger effect = higher value. A digest of the protocol:
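This yeast growth screen uses a strain with defined DNA-repair lesions; compound-treated growth is compared with vehicle-treated growth.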

The nature of assay [4]: NCI Yeast Anticancer Drug Screen. Data for the cln2 rad14 strain (AID 165).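 Note: 0% = growth equal to vehicle treated cultures.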 Conditions: S. cerevisiae cln2 rad14 strain, at 50.0 µM, stronger effect = higher value. A digest of the protocol: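 Yeast strain cln2 rad14, bearing defects in cell cycle control and DNA repair, serves as the test system; values reflect growth inhibition compared with vehicle.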
Assay [5] in a line: NCI Yeast Anticancer Drug Screen. Data for the bub3 strain (AID 167). Conditions: S. cerevisiae bub3 mutant strain, at 50.0 µM, stronger effect = higher value. An outline of the steps: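 In this screen, a yeast mutant lacking normal mitotic checkpoint function is challenged with compound. Relative growth versus vehicle gives the inhibition value.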
A short description of assay [6]: NCI Yeast Anticancer Drug Screen. Data for the mlh1 rad18 strain (AID 175). Conditions: S. cerevisiae mlh1 rad18 strain growth inhibition; at 50.0 µM; stronger effect = higher value. A digest of the protocol: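 Steps: expose repair-defective yeast to compound; measure growth; express inhibition against vehicle-treated controls.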

“And” between values parts separate entries of the source, which are not always exact repeats. Identical values can stand only once. The panel holds about 79,000 compounds, 15% with a hit somewhere; the sample as a whole holds those more often. The source holds several records for some structures; these can differ, active in one and inactive in another. The source made the active and inactive calls. Cut-off read from the data, not from the text of the source: active = growth inhibition above about 70%; inactive = the rest.

With `Cc1ccc(S(=O)(=O)NC(C(=O)O)C(C)C)cc1` (stereo unspecified), the growth inhibition is 11.5% (inactive) and -39.5% (inactive) in assay [1]; 3.75% (inactive) and -12.9% (inactive) in assay [2]; -8.8% (inactive) and -51.1% (inactive) in assay [3]; -1.2% (inactive) and -20.2% (inactive) in assay [4]; 35% (inactive) and -16.2% (inactive) in assay [5]; 0.45% (inactive) and -18.9% (inactive) in assay [6].

On to `CC(O)C(O)C(O)C(O)CO` (stereo unspecified), for which the growth inhibition in assay [1] is 17.1% (inactive) and -19.8% (inactive); in assay [2] it was -8.65% (inactive) and -14.4% (inactive); in assay [3] it was -15.2% (inactive) and -4.65% (inactive); in assay [4], 14.2% (inactive) and -28.2% (inactive); in assay [5], -18.9% (inactive) and -5.9% (inactive); in assay [6], 0.15% (inactive) and -4.05% (inactive).

For the compound `COC1OC(COC(=O)c2ccccc2)C(OC(=O)c2ccccc2)C1OC(=O)c1ccccc1` (stereo unspecified), the growth inhibition in assay [1] was -15.4% (inactive) and 7.8% (inactive); in assay [2], -2.5% (inactive) and -10.2% (inactive); in assay [3], -3.65% (inactive) and -3.95% (inactive); in assay [4] it was -28.1% (inactive) and -21.9% (inactive); in assay [5], 15.9% (inactive) and -0.85% (inactive); in assay [6], 9% (inactive) and 4.6% (inactive).

Take `Cc1ccc(C(O)(C(F)(F)F)C(O)(c2ccc(C)cc2)C(F)(F)F)cc1` (stereo unspecified): the growth inhibition in assay [1] is 36.8% (inactive) and 99.2% (active); in assay [2] it was 1.9% (inactive) and 99.5% (active); in assay [3] it was -12.8% (inactive) and 99.3% (active); in assay [4] it was -10.2% (inactive) and 99.4% (active); in assay [5], -8.85% (inactive) and 99.3% (active); in assay [6], -5.75% (inactive) and 99% (active).

As for `O=C1c2ccccc2C(=O)c2c(O)ccc(O)c21`, the growth inhibition is 51.5% (inactive) and 39.8% (inactive) in assay [1]; 37.2% (inactive) and 11.2% (inactive) in assay [2]; 54.1% (inactive) and 21.6% (inactive) in assay [3]; 24.4% (inactive) and 33.8% (inactive) in assay [4]; 52% (inactive) and 28.9% (inactive) in assay [5]; 50.5% (inactive) and 13.8% (inactive) in assay [6].

As to `CC(CC(=O)O)C(C(=O)O)C(=O)O` (stereo unspecified), the growth inhibition was 0.4% (inactive) and 7.6% (inactive) in assay [1]; -25.9% (inactive) and 2.4% (inactive) in assay [2]; -33.5% (inactive) and -16.6% (inactive) in assay [3]; -32.2% (inactive) and 0.4% (inactive) in assay [4]; -21.8% (inactive) and 8.7% (inactive) in assay [5]; -18.3% (inactive) and -7.75% (inactive) in assay [6].

Regarding `O=[N+]([O-])c1ccc(Cc2ccccc2)cc1`, the growth inhibition was -2.8% (inactive) and -37.1% (inactive) in assay [1]; -32.1% (inactive) and -23.9% (inactive) in assay [2]; 7.7% (inactive) and -11.6% (inactive) in assay [3]; 3.2% (inactive) and -9.15% (inactive) in assay [4]; 13.8% (inactive) and -11.9% (inactive) in assay [5]; -30.9% (inactive) and -14.7% (inactive) in assay [6].

For `CC(C)CC(NC(=O)COc1ccc(Cl)cc1Cl)C(=O)O` (stereo unspecified), the growth inhibition is -16.8% (inactive) and -4.25% (inactive) in assay [1]; -3.15% (inactive) and -14.4% (inactive) in assay [2]; 7.55% (inactive) and -4.15% (inactive) in assay [3]; -50.5% (inactive) and -21.7% (inactive) in assay [4]; 4.5% (inactive) and 13.7% (inactive) in assay [5]; -3.8% (inactive) and -11.1% (inactive) in assay [6].

In the case of `O=C(Oc1ccc(Cl)cc1Cl)Oc1ccc(Cl)cc1Cl`, the growth inhibition in assay [1] was -16.8% (inactive) and -3.1% (inactive); in assay [2] it was 11.6% (inactive) and 10% (inactive); in assay [3], -0.9% (inactive) and -13.1% (inactive); in assay [4] it was -13.1% (inactive) and -15.7% (inactive); in assay [5], 14.2% (inactive) and 14.9% (inactive); in assay [6], -14.5% (inactive) and 20.6% (inactive).

`CC(C)CC(CC(C)C)=NNc1ccc([N+](=O)[O-])cc1[N+](=O)[O-]`: the growth inhibition was -12.9% (inactive) and -0.9% (inactive) in assay [1]; 6.5% (inactive) and -18.6% (inactive) in assay [2]; -10% (inactive) and -6.9% (inactive) in assay [3]; -33.3% (inactive) and 19.9% (inactive) in assay [4]; 12.3% (inactive) and -10.9% (inactive) in assay [5]; -13.9% (inactive) and 19.4% (inactive) in assay [6].

Turning to `Cc1[nH]n(-c2ccc(S(=O)(=O)O)cc2)c(=O)c1N=Nc1ccccc1`, the growth inhibition was -0.4% (inactive) and -2.2% (inactive) in assay [1]; 6.55% (inactive) and -21.9% (inactive) in assay [2]; -10% (inactive) and 2.1% (inactive) in assay [3]; 0.95% (inactive) and 8.8% (inactive) in assay [4]; 10.8% (inactive) and 4.1% (inactive) in assay [5]; -0.6% (inactive) and 15.1% (inactive) in assay [6].

As to `CN(C)N=Nc1ccc(C(=O)O)cc1`, the growth inhibition was 27.6% (inactive) and 12.6% (inactive) in assay [1]; 22.1% (inactive) and -1.3% (inactive) in assay [2]; 28.6% (inactive) and 20.9% (inactive) in assay [3]; -0.05% (inactive) and -0.65% (inactive) in assay [4]; 16.9% (inactive) and -21.1% (inactive) in assay [5]; 26.6% (inactive) and 7.65% (inactive) in assay [6].

Take `CC1CC(C)(C)C2=NCCN21` (stereo unspecified): the growth inhibition in assay [1] is 2.25% (inactive) and -8.15% (inactive); in assay [2], -23.6% (inactive) and -28.6% (inactive); in assay [3], -4.8% (inactive) and 8.8% (inactive); in assay [4], -3.2% (inactive) and 18.6% (inactive); in assay [5], -7.3% (inactive) and 14.2% (inactive); in assay [6] it was -0.7% (inactive) and -3.25% (inactive).

Regarding `Oc1ccc2ccccc2c1CNCc1c(O)ccc2ccccc12`, the growth inhibition is -1.45% (inactive) and 2.85% (inactive) in assay [1]; -7.9% (inactive) and -34.8% (inactive) in assay [2]; 6% (inactive) and 1.7% (inactive) in assay [3]; -23.4% (inactive) and -2.4% (inactive) in assay [4]; 26.5% (inactive) and -20.8% (inactive) in assay [5]; -8.15% (inactive) and -9.85% (inactive) in assay [6].

As to `CCCCCC(O)C1C(=O)OC(C)C(O)/C=C/C=C/C=C/C=C\C=C(\C)C(O)CC(O)CC(O)CC(O)CC(O)CC(O)CC1O` (stereo unspecified), the growth inhibition in assay [1] was 2.6% (inactive) and 13.8% (inactive); in assay [2], 16.9% (inactive) and -17.5% (inactive); in assay [3], -18.1% (inactive) and -4.65% (inactive); in assay [4], 68.2% (inactive) and 1.3% (inactive); in assay [5] it was 5.85% (inactive) and 12.3% (inactive); in assay [6], 62.3% (inactive) and 6.3% (inactive).

As for `CC(COC(=O)c1ccccc1)NC1CCCCC1` (stereo unspecified), the growth inhibition was 12.3% (inactive) and 21.9% (inactive) in assay [1]; 1.05% (inactive) and -0.85% (inactive) in assay [2]; 13.7% (inactive) and 10.7% (inactive) in assay [3]; -27.6% (inactive) and -0.55% (inactive) in assay [4]; -10.3% (inactive) and 0.7% (inactive) in assay [5]; 10.4% (inactive) and -0.2% (inactive) in assay [6].

Consider `O=C1CCCCC1C(O)c1ccc([N+](=O)[O-])cc1` (stereo unspecified), for which the growth inhibition in assay [1] is 0.05% (inactive) and -2.7% (inactive); in assay [2] it was 16.1% (inactive) and -5.9% (inactive); in assay [3], 10.7% (inactive) and -2.35% (inactive); in assay [4] it was -2.35% (inactive) and -15.2% (inactive); in assay [5], 5.3% (inactive) and -5.1% (inactive); in assay [6] it was 16.1% (inactive) and -6.85% (inactive).

With `CN(C)COC(=S)S`, the growth inhibition was -7.65% (inactive) and 4.05% (inactive) in assay [1]; -14.4% (inactive) and 3.65% (inactive) in assay [2]; -3.8% (inactive) and -1.7% (inactive) in assay [3]; -30.9% (inactive) and 3.55% (inactive) in assay [4]; 1.75% (inactive) and -5.5% (inactive) in assay [5]; -3.9% (inactive) and 2.1% (inactive) in assay [6].

Take `N/N=C(/C(=O)c1ccccc1)c1ccccc1`: the growth inhibition in assay [1] is -10% (inactive) and 18% (inactive); in assay [2] it was 5.4% (inactive) and 10% (inactive); in assay [3], 5.4% (inactive) and 0.5% (inactive); in assay [4], 11.6% (inactive) and -56% (inactive); in assay [5] it was -3.1% (inactive) and -1.85% (inactive); in assay [6], 10.2% (inactive) and 7.9% (inactive).

For the compound `O=C(O)CN(CCO)CCO`, the growth inhibition was -17.9% (inactive) and -21.6% (inactive) in assay [1]; 7.65% (inactive) and -16.6% (inactive) in assay [2]; 21.4% (inactive) and 12.2% (inactive) in assay [3]; -29.1% (inactive) and 1.45% (inactive) in assay [4]; -27.9% (inactive) and -16.8% (inactive) in assay [5]; -18% (inactive) and 10.1% (inactive) in assay [6].

`COc1ccc(/C=C2/N=C(N/N=C\C(O)C(O)C(O)CO)NC2=O)cc1` (stereo unspecified): the growth inhibition is 1% (inactive) and 34.4% (inactive) in assay [1]; 12.4% (inactive) and 17.6% (inactive) in assay [2]; 3.55% (inactive) and 13.3% (inactive) in assay [3]; 26.4% (inactive) and 1.4% (inactive) in assay [4]; -6.95% (inactive) and 21.9% (inactive) in assay [5]; -46% (inactive) and 18.8% (inactive) in assay [6].
